These results are taken from PubChem BioAssay (EPA / NIEHS).

Holding throughout (details): mRNA level, 48 h; actives raise or lower the signal
Read-out in experiment [1]: Paternally Expressed 10 (PEG10), PEG10 (gene 23089)
The experiment is described as follows: LTEA_HepaRG_PEG10: Life Technologies and Expression Analysis (LTEA) Assay for Paternally Expressed 10 (PEG10) using HepaRG (AID 2283520).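 On AC50: differentiated HepaRG human liver cells in serum-free induction medium with 0.5% DMSO; PEG10 transcript by qRT-PCR normalised to ACTB GAPDH and POLR2A.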 Summed up:
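Human HepaRG cultures are dosed for 48 h across an eight-point half-log series starting at 100 uM, with 0.5% DMSO as vehicle and baseline. Gain or loss of PEG10 transcript is measured by qRT-PCR and fitted in both directions.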

Read-out in experiment [2]: Nuclear factor NF-kappa-B p105 subunit (Homo sapiens) (UniProt P19838)
The experiment is described as follows: LTEA_HepaRG_NFKB1: Life Technologies and Expression Analysis (LTEA) Assay for Nuclear Factor Kappa B Subunit 1 (NFKB1) using HepaRG (AID 2283521).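 Further: differentiated human HepaRG liver cells in serum-free induction medium; TaqMan qRT-PCR transcript normalised to ACTB GAPDH and POLR2A housekeeping genes.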 In a few lines:
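HepaRG, 48 h exposure; 8-pt half-log series from 100 uM in 0.5% DMSO; duplicates. Readout: NFKB1 mRNA by qRT-PCR (Fluidigm arrays), housekeeping-normalized. Gain/loss fit vs DMSO baseline.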

Read-out in experiment [3]: Protein phosphatase 2A (PPP2R4), PTPA (gene 5524)
The experiment is described as follows: LTEA_HepaRG_PPP2R4: Life Technologies and Expression Analysis (LTEA) Assay for Protein phosphatase 2A (PPP2R4) using HepaRG (AID 2283522). Summed up:
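Cells were plated, cultured 48 h, switched to serum-free induction medium, then dosed for 48 h (8 points, max 100 uM, 0.5% DMSO). RNA was isolated and PPP2R4 expression measured by TaqMan qRT-PCR.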

Read-out in experiment [4]: Phosphatase and tensin (PTEN), PTEN (gene 5728)
Nature of the experiment: LTEA_HepaRG_PTEN: Life Technologies and Expression Analysis (LTEA) Assay for Phosphatase and tensin (PTEN) using HepaRG (AID 2283523). Summed up: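 HepaRG, 48 h exposure, 8-pt half-log series from 100 uM top, 0.5% DMSO vehicle, duplicates. Readout: Fluidigm qRT-PCR of PTEN transcript; housekeeping normalization (ACTB, GAPDH, POLR2A). Gain or loss fitted relative to DMSO baseline.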

Read-out in experiment [5]: solute carrier (SLC22A1), SLC22A1 (gene 6580)
Nature of the experiment: LTEA_HepaRG_SLC22A1: Life Technologies and Expression Analysis (LTEA) Assay for solute carrier (SLC22A1) using HepaRG (AID 2283524).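 On AC50: differentiated human HepaRG liver cells in serum-free induction medium.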 Summed up: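 qRT-PCR readout (TaqMan, Fluidigm arrays) of SLC22A1 transcript, normalized to three housekeeping genes; bidirectional curve fit relative to 0.5% DMSO vehicle. Differentiated human HepaRG cells, 48 h chemical exposure, top concentration 100 uM, half-log steps, eight points.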

Read-out in experiment [6]: NAD(P)H dehydrogenase [quinone] 1 (NQO1), NQO1 (gene 1728)
The experiment is described as follows: LTEA_HepaRG_NQO1: Life Technologies and Expression Analysis (LTEA) Assay for NAD(P)H dehydrogenase [quinone] 1 (NQO1) using HepaRG (AID 2283526). In a few lines: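 Transcript induction or suppression is quantified by qRT-PCR in human HepaRG liver cells dosed for 48 hours. Eight half-log concentrations topping at 100 uM are used, with 0.5% DMSO as vehicle and baseline.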

Read-out in experiment [7]: Nuclear factor erythroid 2-related factor 2 (Homo sapiens) (UniProt Q16236)
Nature of the experiment: LTEA_HepaRG_NFE2L2: Life Technologies and Expression Analysis (LTEA) Assay for Nuclear factor erythroid 2-related factor 2 (NFE2L2) Transcription Factor using HepaRG (AID 2283527).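 On outcome: TaqMan qRT-PCR transcript level normalised to ACTB GAPDH and POLR2A housekeeping genes.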 Summed up:
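HepaRG, 48 h dosing, 8-pt half-log series from 100 uM in 0.5% DMSO, duplicates. Read-out: NFE2L2 mRNA by qRT-PCR (ACTB/GAPDH/POLR2A normalization). Bidirectional curve fit vs DMSO baseline.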

Read-out in experiment [8]: succinate dehydrogenase complex iron sulfur subunit B (SDHB), SDHB (gene 6390)
Nature of the experiment: LTEA_HepaRG_SDHB: Life Technologies and Expression Analysis (LTEA) Assay for succinate dehydrogenase complex iron sulfur subunit B (SDHB) using HepaRG (AID 2283528). Summed up:
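Readout is SDHB transcript level by qRT-PCR, normalised to three housekeeping genes and fitted bidirectionally against 0.5% DMSO vehicle. Human HepaRG cells were treated for 48 h at up to 100 uM.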

Read-out in experiment [9]: solute carrier (SLCO1B1), SLCO1B1 (gene 10599)
Nature of the experiment: LTEA_HepaRG_SLCO1B1: Life Technologies and Expression Analysis (LTEA) Assay for solute carrier (SLCO1B1) using HepaRG (AID 2283530). In a few lines: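 HepaRG, serum-free induction medium, 48 h dosing, 8-pt half-log from 100 uM, 0.5% DMSO vehicle, duplicates. Readout: SLCO1B1 mRNA, qRT-PCR, ACTB/GAPDH/POLR2A normalization; up or down fit vs DMSO.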

Read-out in experiment [10]: sulfotransferase 2A1 (SULT2A1), SULT2A1 (gene 6822)
Nature of the experiment: LTEA_HepaRG_SULT2A1: Life Technologies and Expression Analysis (LTEA) Assay for sulfotransferase 2A1 (SULT2A1) using HepaRG (AID 2283531). Summed up:
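Transcript levels of SULT2A1, quantified by qRT-PCR and normalized to three housekeeping genes, serve as the readout. Human HepaRG cultures receive test chemicals for 48 h at up to 100 uM in half-log steps, with 0.5% DMSO vehicle.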

Read-out in experiment [11]: Transforming Growth Factor (TGFA), TGFA (gene 7039)
Nature of the experiment: LTEA_HepaRG_TGFA: Life Technologies and Expression Analysis (LTEA) Assay for Transforming Growth Factor (TGFA) using HepaRG (AID 2283532). Summed up:
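qRT-PCR read-out of TGFA transcript, normalized to three housekeeping genes, fitted bidirectionally against 0.5% DMSO baseline. Human HepaRG cultures received chemicals for 48 h at eight half-log concentrations, top 100 uM.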

Read-out in experiment [12]: Transforming Growth Factor (TGFB1), TGFB1 (gene 7040)
The experiment is described as follows: LTEA_HepaRG_TGFB1: Life Technologies and Expression Analysis (LTEA) Assay for Transforming Growth Factor (TGFB1) Transporter using HepaRG (AID 2283533). In a few lines:
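HepaRG, 48 h post-plating, switched to serum-free induction medium; chemicals 100 uM top, half-log, 8 pts, 0.5% DMSO, dup; 48 h exposure; RNA → Fluidigm TaqMan qRT-PCR; norm ACTB/GAPDH/POLR2A; bidirectional fit vs DMSO.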

Read-out in experiment [13]: TIMP1, TIMP1 (gene 7076)
The experiment is described as follows: LTEA_HepaRG_TIMP1: Life Technologies and Expression Analysis (LTEA) Assay for TIMP1 using HepaRG (AID 2283534). In a few lines:
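Readout is TIMP1 mRNA level measured by qRT-PCR and normalized to three housekeeping genes. Human HepaRG cells were treated for 48 h in duplicate at eight concentrations up to 100 uM (0.5% DMSO); gain or loss fitted against DMSO.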

Read-out in experiment [14]: Tumor necrosis factor receptor 1 (TNFRSF1A), TNFRSF1A (gene 7132)
Nature of the experiment: LTEA_HepaRG_TNFRSF1A: Life Technologies and Expression Analysis (LTEA) Assay for Tumor necrosis factor receptor 1 (TNFRSF1A) using HepaRG (AID 2283535). In a few lines: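 Read-out is TNFRSF1A transcript level by TaqMan qRT-PCR, normalized to three housekeeping genes, scored as gain or loss of signal versus 0.5% DMSO. Human HepaRG cells received test chemicals for 48 h at up to 100 uM (half-log series).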

Read-out in experiment [15]: Thyroid Hormone Responsive (THRSP), THRSP (gene 7069)
The experiment is described as follows: LTEA_HepaRG_THRSP: Life Technologies and Expression Analysis (LTEA) Assay for Thyroid Hormone Responsive (THRSP) using HepaRG (AID 2283536). Summed up:
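qRT-PCR read-out (Fluidigm TaqMan), housekeeping-normalized (ACTB/GAPDH/POLR2A). HepaRG, 48 h chemical exposure, 8-pt half-log series from 100 uM in 0.5% DMSO, duplicates. Bidirectional curve fit vs 0.5% DMSO baseline.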

Read-out in experiment [16]: UDP glucuronosyltransferase (UGT1A1), UGT1A1 (gene 54658)
The experiment is described as follows: LTEA_HepaRG_UGT1A1: Life Technologies and Expression Analysis (LTEA) Assay for UDP glucuronosyltransferase (UGT1A1) using HepaRG (AID 2283538). Summed up:
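Cells are plated, cultured 48 h, switched to serum-free induction medium, then dosed 48 h at eight concentrations (max 100 uM, 0.5% DMSO). RNA is isolated and UGT1A1 expression measured by qRT-PCR; changes versus DMSO are fitted in both directions.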

Read-out in experiment [17]: UDP glucuronosyltransferase (UGT1A6), UGT1A6 (gene 54578)
Nature of the experiment: LTEA_HepaRG_UGT1A6: Life Technologies and Expression Analysis (LTEA) Assay for UDP glucuronosyltransferase (UGT1A6) using HepaRG (AID 2283539). Summed up:
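HepaRG, 48 h post-plating switch to serum-free induction medium; chemical 48 h, 100 uM top, half-log x8, duplicate, 0.5% DMSO. Phenobarbital 1mM induction control. UGT1A6 mRNA by TaqMan qRT-PCR; gain/loss fit vs DMSO.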

Read-out in experiment [18]: Signal transducer and activator of transcription 3 (Homo sapiens) (UniProt P40763)
Nature of the experiment: LTEA_HepaRG_STAT3: Life Technologies and Expression Analysis (LTEA) Assay for Signal transducer and activator of transcription (STAT3) using HepaRG (AID 2283529). In a few lines: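 HepaRG, 48 h exposure, 8-pt half-log series (top 100 uM), 0.5% DMSO vehicle, duplicates. Readout: STAT3 transcript by Fluidigm qRT-PCR, housekeeping-normalized; bidirectional fit vs DMSO baseline.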

Read-out in experiment [19]: Cellular tumor antigen p53 (Homo sapiens) (UniProt P04637)
Nature of the experiment: LTEA_HepaRG_TP53: Life Technologies and Expression Analysis (LTEA) Assay for Tumor Protein P53 (TP53) using HepaRG (AID 2283537). Summed up: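 Read-out is TP53 transcript level by microfluidic qRT-PCR, normalised to three housekeeping genes and fitted bidirectionally against DMSO. Human HepaRG cells received compounds for 48 h, highest concentration 100 uM.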

The AC50 is the concentration at which the activity in the assay is half-maximal.

Molecules are shown by their SMILES. The source made the active and inactive calls. How the source made its calls: active means hit-call score of the fitted dose curve at least 0.9, where 1 is the maximum; inactive means score below 0.9.

Chain of Nuclear factor erythroid 2-related factor 2 (Homo sapiens) (Q16236 whole entry, looked up): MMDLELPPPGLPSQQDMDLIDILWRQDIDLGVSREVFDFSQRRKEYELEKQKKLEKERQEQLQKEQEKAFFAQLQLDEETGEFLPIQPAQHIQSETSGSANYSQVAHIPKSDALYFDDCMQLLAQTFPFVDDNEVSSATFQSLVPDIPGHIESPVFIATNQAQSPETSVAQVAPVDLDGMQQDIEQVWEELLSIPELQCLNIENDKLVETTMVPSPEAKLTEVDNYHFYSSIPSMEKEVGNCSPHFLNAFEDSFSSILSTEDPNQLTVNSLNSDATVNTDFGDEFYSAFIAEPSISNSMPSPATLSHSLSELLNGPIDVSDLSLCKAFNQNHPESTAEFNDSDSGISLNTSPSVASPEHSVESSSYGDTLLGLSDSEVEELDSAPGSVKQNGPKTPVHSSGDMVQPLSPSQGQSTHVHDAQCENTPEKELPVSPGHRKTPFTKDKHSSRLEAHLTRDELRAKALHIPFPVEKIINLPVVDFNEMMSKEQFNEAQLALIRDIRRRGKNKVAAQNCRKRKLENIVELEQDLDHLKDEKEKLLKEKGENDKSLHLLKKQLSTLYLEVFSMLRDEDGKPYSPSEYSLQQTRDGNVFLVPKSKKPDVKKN
Chain of Cellular tumor antigen p53 (Homo sapiens) (P04637 whole entry, looked up): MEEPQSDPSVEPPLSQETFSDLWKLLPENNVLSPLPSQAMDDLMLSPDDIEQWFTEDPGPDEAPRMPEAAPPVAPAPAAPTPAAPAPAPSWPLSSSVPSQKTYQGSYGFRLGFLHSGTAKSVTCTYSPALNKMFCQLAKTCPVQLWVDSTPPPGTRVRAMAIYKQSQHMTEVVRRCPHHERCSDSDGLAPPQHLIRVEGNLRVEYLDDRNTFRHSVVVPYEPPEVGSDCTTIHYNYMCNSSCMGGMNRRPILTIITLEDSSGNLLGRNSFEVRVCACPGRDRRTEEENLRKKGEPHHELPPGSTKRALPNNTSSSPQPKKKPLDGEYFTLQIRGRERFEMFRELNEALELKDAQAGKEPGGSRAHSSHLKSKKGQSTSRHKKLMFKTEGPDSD
Chain of Nuclear factor NF-kappa-B p105 subunit (Homo sapiens) (P19838 whole entry, looked up): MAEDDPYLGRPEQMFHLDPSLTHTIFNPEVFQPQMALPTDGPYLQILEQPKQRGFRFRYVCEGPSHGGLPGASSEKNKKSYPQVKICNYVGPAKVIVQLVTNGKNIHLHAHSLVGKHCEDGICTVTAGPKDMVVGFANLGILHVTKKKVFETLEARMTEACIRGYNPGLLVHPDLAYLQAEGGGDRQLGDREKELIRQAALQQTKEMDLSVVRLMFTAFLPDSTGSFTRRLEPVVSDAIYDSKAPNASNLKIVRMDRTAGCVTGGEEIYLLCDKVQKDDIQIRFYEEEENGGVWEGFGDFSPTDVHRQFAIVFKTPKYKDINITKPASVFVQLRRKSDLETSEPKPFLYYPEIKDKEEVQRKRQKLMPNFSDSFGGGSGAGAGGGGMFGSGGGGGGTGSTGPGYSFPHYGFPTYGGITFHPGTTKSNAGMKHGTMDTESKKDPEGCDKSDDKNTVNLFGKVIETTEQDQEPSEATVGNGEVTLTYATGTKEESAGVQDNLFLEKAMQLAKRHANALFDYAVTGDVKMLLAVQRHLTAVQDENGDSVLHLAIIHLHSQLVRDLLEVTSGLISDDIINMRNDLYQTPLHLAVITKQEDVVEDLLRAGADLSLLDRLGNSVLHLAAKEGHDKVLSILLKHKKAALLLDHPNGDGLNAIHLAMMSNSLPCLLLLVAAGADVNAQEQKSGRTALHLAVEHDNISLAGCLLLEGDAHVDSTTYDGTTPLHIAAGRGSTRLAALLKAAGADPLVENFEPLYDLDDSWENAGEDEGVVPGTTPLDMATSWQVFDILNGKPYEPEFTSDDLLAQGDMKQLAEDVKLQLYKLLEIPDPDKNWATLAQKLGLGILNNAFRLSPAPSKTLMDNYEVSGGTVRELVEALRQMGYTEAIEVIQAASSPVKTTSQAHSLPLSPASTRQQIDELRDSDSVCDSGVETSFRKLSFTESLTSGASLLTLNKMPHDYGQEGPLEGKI
Chain of Signal transducer and activator of transcription 3 (Homo sapiens) (P40763 whole entry, looked up): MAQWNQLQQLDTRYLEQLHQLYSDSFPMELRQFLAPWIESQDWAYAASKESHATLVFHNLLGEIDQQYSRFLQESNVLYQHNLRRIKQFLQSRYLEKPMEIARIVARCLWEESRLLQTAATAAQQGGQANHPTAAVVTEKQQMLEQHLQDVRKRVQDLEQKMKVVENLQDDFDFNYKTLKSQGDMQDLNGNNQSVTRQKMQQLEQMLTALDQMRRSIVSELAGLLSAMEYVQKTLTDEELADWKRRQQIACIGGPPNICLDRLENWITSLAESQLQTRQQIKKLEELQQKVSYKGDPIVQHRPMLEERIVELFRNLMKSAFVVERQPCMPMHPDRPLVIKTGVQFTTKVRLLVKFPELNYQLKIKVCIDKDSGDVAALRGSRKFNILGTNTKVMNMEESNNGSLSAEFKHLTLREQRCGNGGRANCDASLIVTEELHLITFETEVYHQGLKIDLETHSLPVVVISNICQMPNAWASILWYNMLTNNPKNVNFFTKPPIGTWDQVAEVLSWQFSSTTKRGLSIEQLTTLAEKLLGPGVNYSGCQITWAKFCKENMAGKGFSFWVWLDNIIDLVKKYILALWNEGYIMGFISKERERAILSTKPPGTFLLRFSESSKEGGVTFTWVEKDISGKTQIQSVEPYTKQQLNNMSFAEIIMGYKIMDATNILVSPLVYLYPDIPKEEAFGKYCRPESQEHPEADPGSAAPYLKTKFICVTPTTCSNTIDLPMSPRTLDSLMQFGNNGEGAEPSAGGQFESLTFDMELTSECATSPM

Regarding `C[C@]12CC[C@@H]3c4ccc(O)cc4CC[C@H]3[C@@H]1CCC2=O`, the outcome in experiment [1], in experiment [2], in experiment [3], in experiment [4], in [6] and in experiment [7] was inactive. The call in [8], in experiment [9], in [10], in experiment [11], in experiment [12] and in experiment [13] was inactive. For the same compound, the compound was called inactive in experiment [14], in [15] and in experiment [17]. Besides, the AC50 was 33.3 µM (active) in experiment [5] and 5.13 µM (active) in experiment [16].

As to `CCCCCCCCN(C)CCCCCCCC`, the outcome in experiment [1], in experiment [2], in [3], in experiment [4], in [5] and in experiment [7] was inactive. Further, the compound was classed as inactive in experiment [8], in experiment [18], in experiment [9], in [10], in experiment [11] and in experiment [12]. Moreover, the outcome in [13], in experiment [14], in experiment [15], in experiment [19], in experiment [16] and in [17] was inactive.

Turning to `CC/C(=C(/CC)c1ccc(O)cc1)c1ccc(O)cc1`, the half-maximal activity concentration (AC50) in experiment [1] is 67.1 µM (active); in experiment [3] it was 85.4 µM (active); in experiment [4] it was 93.8 µM (active); in experiment [5] it was 75.7 µM (active); in experiment [7] it was 89.9 µM (active); in [8], 50 µM (active). In addition, the AC50 was 93.7 µM (active) in experiment [10]; 81.3 µM (active) in experiment [11]; 90.8 µM (active) in [12]; 93.8 µM (active) in [14]; 21.7 µM (active) in experiment [15]; 93.9 µM (active) in experiment [16]. Besides, in experiment [17], the AC50 is 76.7 µM (active). Moreover, the result in experiment [6], in experiment [9], in experiment [13] and in experiment [19] was inactive.
